The source made the active and inactive calls. Unless noted, no rule for the calls is given here.
What was measured:
[1] = A549 cell viability effects, profiling panel, calcein-AM fluorescence, 48 h, basal (AID 1162); conditions: higher = more signal; also: test concentration not given here
[2] = adipocyte viability effects, profiling panel, cell-based, 3T3-L1 adipocytes, calcein-AM fluorescence, 48 h, basal (AID 1163); conditions: 3T3-L1 adipocytes viability, higher = more signal; also: test concentration not given here
[3] = HepG2 cell viability effects, profiling panel, calcein-AM fluorescence, 48 h, basal (AID 1164); conditions: higher = more signal; also: test concentration not given here
[4] = MM1S cell viability effects, profiling panel, calcein-AM fluorescence, 48 h, basal (AID 1165); conditions: higher = more signal;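 also: viability of MM1S multiple myeloma cells under basal unstimulated conditions; test concentration not given here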
[5] = basal RPMI8226 viability, no added stimulus, profiling panel, cell-based, calcein-AM fluorescence, 48 h, PK04 Diversity Set (AID 1166); conditions: RPMI8226 myeloma viability, higher = more signal;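 also: cells grown under basal conditions without added stimulus; test concentration not given here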
[6] = basal HepG2 mitochondrial membrane potential changes, profiling panel, cell-based, JC-1 fluorescence, 24 h, 100 nL compound (AID 1167); conditions: higher = more signal; also: test concentration not given here
[7] = basal 3T3-L1 adipocyte mitochondrial potential changes, profiling panel, cell-based, JC-1 fluorescence, 3T3-L1 adipocytes, 24 h, 100 nL compound (AID 1168); conditions: JC-1 mitochondrial fluorescence, higher = more signal, called active from +8 up or from −8 down; also: test concentration not given here
[8] = basal RPMI8226 mitochondrial membrane potential changes, profiling panel, cell-based, JC-1 fluorescence, 24 h, 100 nL compound (AID 1169); conditions: RPMI8226 myeloma, JC-1 mitochondrial potential fluorescence, higher = more signal; also: test concentration not given here
[9] = basal MM1S mitochondrial membrane potential changes, profiling panel, cell-based, JC-1 fluorescence, 24 h, 100 nL compound (AID 1170); conditions: higher = more signal; also: test concentration not given here
[10] = A549 lung cancer cell viability effects, profiling panel, resazurin fluorescence, 24 h, PK04 Diversity Set (AID 1171); conditions: higher = more signal, called active from +8 up or from −8 down; also: test concentration not given here
[11] = HepG2 liver cancer cell viability effects, profiling panel, resazurin fluorescence, 24 h, PK04 Diversity Set (AID 1172); conditions: higher = more signal; also: test concentration not given here
[12] = basal S. cerevisiae growth modulation, no modifier, primary screen, OD600, strain BY4716, 24 h, basal condition (AID 1173); conditions: OD600, 24 h, higher = more signal, called active from +8 up or from −8 down
[13] = MM1S myeloma cell viability, profiling panel, resazurin fluorescence, basal, 24 h, PK04 Diversity Set (AID 1174); conditions: higher = more signal, called active from +8 up or from −8 down;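 also: MM1S multiple myeloma cell line; test concentration not given here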
[14] = molecular target: Dihydroorotate dehydrogenase (quinone), mitochondrial (Plasmodium falciparum (isolate 3D7)) (UniProt Q08210); assay: PfDHODH enzyme inhibitors, primary screen, biochemical, C-terminal His tag, absorbance 600 nm (AID 1175); conditions: DCIP absorbance 600 nm, higher = more signal, called active from +8 up or from −8 down;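 also: recombinant parasite enzyme with a five histidine tag at its C terminus; test concentration not given here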
Sequence of Dihydroorotate dehydrogenase (quinone), mitochondrial (Plasmodium falciparum (isolate 3D7)) (Q08210 whole entry, looked up): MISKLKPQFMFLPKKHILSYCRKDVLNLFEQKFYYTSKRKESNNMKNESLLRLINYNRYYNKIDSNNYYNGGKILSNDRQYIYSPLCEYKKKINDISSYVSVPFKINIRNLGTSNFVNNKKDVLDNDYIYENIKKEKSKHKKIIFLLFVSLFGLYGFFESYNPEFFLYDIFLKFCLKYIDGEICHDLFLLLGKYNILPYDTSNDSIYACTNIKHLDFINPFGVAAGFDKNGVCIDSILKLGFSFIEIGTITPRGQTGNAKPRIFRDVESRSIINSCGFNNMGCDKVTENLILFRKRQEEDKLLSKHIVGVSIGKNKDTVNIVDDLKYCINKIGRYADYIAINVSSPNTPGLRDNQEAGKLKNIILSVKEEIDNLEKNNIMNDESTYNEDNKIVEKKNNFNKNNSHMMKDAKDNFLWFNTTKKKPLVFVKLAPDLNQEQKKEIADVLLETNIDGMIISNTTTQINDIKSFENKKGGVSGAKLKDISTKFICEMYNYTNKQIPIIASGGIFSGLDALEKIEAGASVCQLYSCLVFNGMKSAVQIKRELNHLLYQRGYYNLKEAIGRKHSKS

[15] = P. aeruginosa biofilm formation inhibitors, primary screen, strain PAO1, LB-PBS medium, absorbance 600 nm (AID 1176); also: test concentration not given here; conditions: P. aeruginosa PAO1 growth/biofilm, A600, 12 h; higher = more signal
[16] = S. cerevisiae RM11-1a growth modifiers, primary screen, strain RM11-1a, OD600, basal, 24 h (AID 1177); conditions: OD600, 24 h, higher = more signal, called active from +8 up or from −8 down;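 also: cultures grown under basal conditions with no added stressor; test concentration not given here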
[17] = E. coli acrAB mutant growth effects, primary screen, E. coli filamentation inducers, strain DRC39, OD650, 24 h (AID 1178); conditions: higher = more signal, called active from +8 up or from −8 down;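 also: growth measured as culture turbidity by optical density at 650 nm; test concentration not given here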
[18] = E. coli acrAB mutant growth effects, primary screen, E. coli filamentation inducers, strain DRC39, OD650, 48 h (AID 1179);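 also: screen aims at cell division blockers that make cells filament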; conditions: E. coli DRC39 delta-acrAB growth, higher = more signal, called active from +8 up or from −8 down
[19] = RPMI8226 myeloma cell viability, profiling panel, resazurin fluorescence, basal, 24 h, PK04 Diversity Set (AID 1180); conditions: higher = more signal;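 also: RPMI8826 multiple myeloma cell line at 5000 cells per well; test concentration not given here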
[20] = molecular target: E3 ubiquitin-protein ligase XIAP (Homo sapiens) (UniProt P98170); assay: XIAP binders, primary screen, biophysical, small-molecule microarray, fluorescence 635 nm (AID 1181); conditions: small-molecule microarray binding, higher = more signal;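 also: score merges 667 nm emission and signal to noise over triplicate slides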
Sequence of E3 ubiquitin-protein ligase XIAP (Homo sapiens) (P98170 whole entry, looked up): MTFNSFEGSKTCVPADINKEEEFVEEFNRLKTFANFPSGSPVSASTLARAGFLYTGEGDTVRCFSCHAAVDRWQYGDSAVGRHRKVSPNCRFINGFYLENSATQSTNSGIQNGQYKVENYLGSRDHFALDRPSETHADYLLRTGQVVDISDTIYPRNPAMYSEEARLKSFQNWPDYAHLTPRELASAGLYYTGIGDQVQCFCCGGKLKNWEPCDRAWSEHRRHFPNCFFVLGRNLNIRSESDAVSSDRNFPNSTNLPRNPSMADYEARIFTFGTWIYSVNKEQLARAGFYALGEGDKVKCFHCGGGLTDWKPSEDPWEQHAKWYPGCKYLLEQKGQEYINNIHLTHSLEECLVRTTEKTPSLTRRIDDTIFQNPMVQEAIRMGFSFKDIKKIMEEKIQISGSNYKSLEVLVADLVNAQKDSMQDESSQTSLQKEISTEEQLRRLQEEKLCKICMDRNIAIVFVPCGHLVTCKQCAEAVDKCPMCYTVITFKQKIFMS

Compound	z-score [1]	z-score [2]	z-score [3]	z-score [4]	z-score [5]	z-score [6]	z-score [7]	z-score [8]	z-score [9]	z-score [10]	z-score [11]	z-score [12]	z-score [13]	composite z-score [14]	z-score [15]	z-score [16]	z-score [17]	z-score [18]	z-score [19]	composite z-score [20]
C=CC[C@@]1(C(=O)NCc2ccccc2)N=C(c2ccc(OCCCO)cc2)O[C@@H]1c1ccccc1CN=[N+]=[N-]	-0.651	0.115	-1.09	-1.84	-3	-0.675	-1.85 (inactive)	-0.979	-0.975	-1.23 (inactive)	-0.46	1.36 (inactive)	-1.89 (inactive)	1.63 (inactive)	1.1 (inactive)	2.33 (inactive)	0.537 (inactive)	-0.793 (inactive)	-1.45	0.404
C=C[C@H](C)[C@H](O)c1ccc(OCCO)cc1	-0.001	0.557	-0.548	1.17	-0.484	0.221	-0.721 (inactive)	-0.238	-0.339	-0.276 (inactive)	0.847	-1.4 (inactive)	0.867 (inactive)	0.257 (inactive)	0.261 (inactive)	0.349 (inactive)	0.74 (inactive)	0.715 (inactive)	-1.9	-0.115
C=C(COC)/C(=C/C[C@H](OC(C)=O)c1ccccc1OCCO)c1cnc2ccccc2c1	0.406	-0.309	-0.738	-2.08	-1.32	1.4	-1.34 (inactive)	-0.439	-0.62	-0.0424 (inactive)	-0.192	1.36 (inactive)	-0.885 (inactive)	-2.14 (inactive)	1.57 (inactive)	1.19 (inactive)	-0.447 (inactive)	-0.334 (inactive)	-0.784	-0.173
COc1ccc([Si](C)(C)[C@@H]2[C@@H](CC(=O)N3Cc4ccccc4C[C@H]3CO)O[C@]3(C(=O)N(Cc4cccc(N5C(=O)COc6ccccc65)c4)c4ccccc43)[C@H]2C)cc1	0.196	1.34	0.553	-0.296	-1.47	0.411	1.52 (inactive)	-1.17	-0.974	-0.751 (inactive)	0.645	-1.17 (inactive)	-1.84 (inactive)	-1.32 (inactive)	1.92 (inactive)	1.39 (inactive)	1.53 (inactive)	1.53 (inactive)	-0.748	0.188
COCCCNC(=O)[C@@]1(Sc2ccc(C)cc2)CC(=O)N(Cc2ccccc2)[C@@H]1c1ccc(CO)cc1	-0.837	0.0417	-0.543	-0.0185	0.381	-0.658	-0.265 (inactive)	0.216	-1.38	1.28 (inactive)	0.802	0.0695 (inactive)	0.495 (inactive)	-0.0163 (inactive)	0.366 (inactive)	-0.194 (inactive)	0.234 (inactive)	0.127 (inactive)	1.01	-0.0492
C=C(/C(=C/C[C@@H](OC(C)=O)c1ccc(CO)o1)c1cnc2ccccc2c1)C(C)C	-0.0718	1.36	-1.07	-0.644	-0.596	-1.33	-0.561 (inactive)	-0.292	0.335	-1.45 (inactive)	-1.05	-0.177 (inactive)	0.0858 (inactive)	-8.23 (active)	0.0721 (inactive)	0.27 (inactive)	0.99 (inactive)	-0.0766 (inactive)	0.0262	0.701
C=CC[C@@]1(C(=O)OC)N=C(c2ccc(OCCCO)cc2)O[C@@H]1c1ccccc1CN=[N+]=[N-]	-0.817	0.358	-1.13	-2.7	-3.17	0.195	1.31 (inactive)	-0.969	-0.949	-1.19 (inactive)	1.09	-12.3 (active)	-1.72 (inactive)	-0.509 (inactive)	-0.347 (inactive)	-0.712 (inactive)	0.419 (inactive)	0.967 (inactive)	-0.494	-0.0868
COC(=O)[C@@]1(Cc2ccc(OC)cc2)[C@H]2c3cc(C(=O)N(C)C)n(CCSCCO)c3C[C@H]2CN1C(=O)c1ccccc1	-0.46	-0.774	0.595	-2.12	-0.254	1.47	-0.358 (inactive)	0.179	-1.07	-0.494 (inactive)	0.123	0.32 (inactive)	-0.415 (inactive)	-0.669 (inactive)	0.852 (inactive)	-0.459 (inactive)	0.219 (inactive)	-0.143 (inactive)	-0.409	-0.0062
CC(C)C[C@@H]1NC(=O)[C@@H]2C[C@H](C(=O)NCCCCN(C)C)[C@H](c3ccc(O)cc3)N2C1=O	-0.583	-0.339	-0.375	0.12	0.579	-1.26	-0.0811 (inactive)	-0.0507	0.218	0.408 (inactive)	0.955	0.463 (inactive)	0.396 (inactive)	-0.0312 (inactive)	-0.475 (inactive)	0.505 (inactive)	-0.113 (inactive)	-0.401 (inactive)	0.0109	0.102
C=C(C(=O)CC[C@@H](OC(=O)c1cccnc1)c1ccc(CO)o1)C(C)C	-0.628	0.153	-0.545	-1.06	-0.56	-1.3	0.0907 (inactive)	0.283	0.48	-0.297 (inactive)	0.158	-0.708 (inactive)	0.285 (inactive)	-0.0661 (inactive)	0.437 (inactive)	0.113 (inactive)	-0.391 (inactive)	-0.562 (inactive)	0.594	0.396
COC(=O)[C@@]1(Cc2ccc(OC)cc2)[C@H]2c3cc(C(=O)N4CCCC4)n(CCN4CCOCC4)c3C[C@H]2CN1C(=O)c1ccccc1	-1.35	0.077	0.707	0.847	-1.16	2.52	0.642 (inactive)	0.28	-0.936	0.0452 (inactive)	0.142	0.642 (inactive)	-0.0281 (inactive)	-1.33 (inactive)	0.231 (inactive)	0.48 (inactive)	0.0378 (inactive)	0.484 (inactive)	0.639	0.0305
COc1ccccc1CN1C(=O)c2ccccc2[C@](Cc2ccccc2I)(C(=O)NC2CC2)[C@@H]1c1ccc(CO)cc1	-0.741	-0.475	-0.468	-0.664	-1.54	1.32	0.424 (inactive)	-1.04	-0.508	-0.264 (inactive)	-0.246	0.329 (inactive)	-0.185 (inactive)	0.629 (inactive)	0.0714 (inactive)	1.66 (inactive)	0.127 (inactive)	0.877 (inactive)	-0.198	0.591
O=C(NCCN1CCOCC1)[C@@H]1c2ccccc2C(=O)N(Cc2cc(F)cc(C(F)(F)F)c2)[C@H]1c1ccc(CO)cc1	1.22	0.767	1.2	0.34	-0.671	1.97	0.13 (inactive)	0.738	-0.119	0.935 (inactive)	-0.375	-0.191 (inactive)	0.362 (inactive)	-0.517 (inactive)	-0.0807 (inactive)	-0.64 (inactive)	0.552 (inactive)	-0.232 (inactive)	0.419	0.0451
COCCOC(=O)N1C(=O)[C@@]2(c3ccccc31)[C@H](C(=O)N1CCCCCCC1)[C@H]1C(=O)O[C@H](c3ccccc3)[C@H](c3ccccc3)N1[C@@H]2c1ccccc1OCCO	-0.501	0.293	0.603	-0.252	-1.84	-0.114	-0.226 (inactive)	-1.1	-1.04	-0.467 (inactive)	-0.415	0.406 (inactive)	-0.89 (inactive)	-0.089 (inactive)	3.81 (inactive)	1.79 (inactive)	-0.38 (inactive)	0.0795 (inactive)	-0.201	0.496
Cc1ccc(S[C@]2(C(=O)NCC(F)(F)F)CC(=O)N(C3Cc4ccccc4C3)[C@@H]2c2ccc(CO)cc2I)cc1	0.833	0.236	0.506	-2.1	-3.02	0.194	-0.131 (inactive)	0.045	-1.4	0.537 (inactive)	0.788	-3.18 (inactive)	-2.74 (inactive)	0.427 (inactive)	0.0898 (inactive)	-0.391 (inactive)	0.715 (inactive)	0.503 (inactive)	-1.32	0.0499
COc1ccc([Si](C)(C)[C@@H]2[C@@H](CCO)O[C@]3(C(=O)N(Cc4ccccc4)c4ccc(N(C=O)c5ccccc5)cc43)[C@H]2C)cc1	-0.77	-0.895	-1.13	-1.54	-3.38	0.00444	-0.435 (inactive)	-0.858	-1.56	-2.31 (inactive)	-0.131	1.59 (inactive)	-1.54 (inactive)	0.186 (inactive)	3.19 (inactive)	5.4 (inactive)	1.23 (inactive)	0.843 (inactive)	-1.6	0.0031
